# Screening data as filed in PubChem.
# FMDV inh: High Throughput Screening for Foot and Mouth Disease Virus Antivirals | AID 1159524, 2015 | Potency, µM (highest dose often 57.9 µM), inactives show top-dose activity change, negative = inhibition, usual class: inhibitors | FMDV antiviral cell-based qHTS | 410,000 tested, 1.2% active; calls by dose curve; tested in HEK293T cells; note: read-out not given here; potency is the fitted concentration of half-maximal effect; nearly all actives have a fitted effect of over 45% in size
# Lassa entry inh: qHTS for Inhibitors of binding or entry into cells for Lassa Virus; Lassa virus pseudotype entry inhibition, cell reporter; Potency, µM (highest dose often 37.9 µM), for inactives: at the top dose activity change, negative = inhibition, most hits filed as inhibitors; 300,000 tested, 1.2% active; AID 540256, 2011; calls by dose curve; tested in HEK293 cells; note: potency is the fitted concentration of half-maximal effect; nearly all actives have a fitted effect of over 50% in size
# HCMV antiviral: qHTS Assay for inhibitors of the human cytomegalovirus (HCMV); HFF cells, HCMV-luciferase reporter, 72 h; hits give low values; activity change, negative = inhibition, % at 57.5 µM; 410,000 tested, 4.5% active; AID 1259415, 2018; in the data active = activity change below about -60%; inconclusive = no clear call, values can overlap the other calls; inactive = above about -39%
#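 Luciferase read-out from HCMV-luciferase-infected HFFs (MOI 1 PFU/cell) 72 h post infection at 37C; compounds added after 16 h cell attachment; activity normalized between buffer-only basal and Salinomycin (10uM) inhibitor controls.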
# Marburg entry inh: qHTS for inhibitors of binding or entry into cells for Marburg Virus | 300,000 tested, 1.8% active | Marburg virus pseudotyped entry inhibition, cell reporter | Potency, µM (titrated, usually from 37.8 µM), for inactives: top-dose activity change, negative = inhibition, most hits filed as inhibitors; calls by dose curve; tested in HEK293 cells; note: potency is the fitted concentration of half-maximal effect
# HCV inhibitor: qHTS Assay for Inhibitors of Hepatitis C Virus (HCV) | AID 651820, 2012 | Potency, µM (top dose mostly 41.8 µM), inactives show at the top dose activity change, negative = inhibition, usual class: inhibitors | Huh7.5.1 HCVcc-Cre infection, luciferase reporter, 44 h | 340,000 tested, 3.4% active; active = well fitted inhibition curve with a large enough effect; inconclusive = small, poorly fitted or top-dose-only effect, or another doubt; inactive = no such curve, though single readings can be large or run the other way; note: potency is the fitted concentration of half-maximal effect
#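 Seed cells (1,000/well) for 4 h; treat with compound and infect with HCVcc-Cre, moi about 0.5. Incubate 44 h, then detect luciferase activity.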
# Numbers without * were called inactive; ? = inconclusive; . = not tested or not shown; + = active, no number; ! = not confirmed by another sample; [ ] = dose if it differs, or a comment. This is a sample that favours compounds with a hit; in the whole collection about 7.9% have one here. % is set by controls: 0 for no effect and ±100 for the full control effect.
SMILES,FMDV inh,Lassa entry inh,HCMV antiviral,Marburg entry inh,HCV inhibitor
COc1ccccc1N1CCN(C(=O)C2CCN(S(=O)(=O)c3cn(C)cn3)CC2)CC1,-13.9%,11.8%[46.1 µM],-20.0,.,.
Cc1[nH]n(-c2ccccc2)c(=O)c1N=Nc1nccs1,3.7%,?,-96.0*,?,?
COC(=O)/C=c1\s/c(=C(/C#N)C(=O)N2CCOCC2)n(-c2ccccc2)c1=O,.,.,.,-9.0%,.
O=C(N/N=C/c1ccccc1O)c1cc[n+]([O-])cc1,7.0%,?,-2.0,0.7%[46.1 µM],4.9%
CC(=O)Nc1nnc(SCC(=O)c2ccc3c(c2)Cc2ccccc2-3)s1,10.5%,?,-37.1,?,0.6%
O=C(Nc1ccc(NC(=O)c2ccco2)nc1)c1cccc(F)c1,-1.9%,10µM*,14.6,?,?
COc1ccc2cc3cc(C(=O)N4CCN(c5ccccc5)CC4)oc3nc2c1,-20.4%,-9.6%,-1.9,10.7%,7.5%
CCOc1ccc2nc3c(cc2c1)CN(CCOC)C(=NCCOC)S3,-9.4%,?,-61.0*,?,-18.4%
CC(C)N(Cc1nc(-c2ccccc2)no1)C(=O)COc1ccccc1,-1.5%,.,-3.0,.,-10.2%
COCC(C)NC(=O)CCS(=O)(=O)c1nc(-c2ccc(OC)cc2)cc(C(F)(F)F)n1 (stereo not drawn),31.6µM*,?,-104.0*,?,?
CCn1c(SCC(=O)N2CCCc3ccccc32)nnc1-c1c[nH]c2ccccc12,?,?,-26.4,?,?
Cc1ccc(Nc2nc(-c3ccncc3)nc3ccccc23)cc1,-25.3%,1.0%,-1.1,2.24µM*,-62.2%
COc1ccccc1C=C1CCc2ccccc2C1=O,-35.3%,.,15.1,.,.
Cc1ccc(-n2c(C)c([N+](=O)[O-])c3ccc(O)c(CN(C)C)c32)cc1,?,3.3%,-93.0*,?,?
Cn1c(=O)c2cc(NC(=O)Nc3cccnc3)ccc2n1Cc1ccc(Cl)cc1,6.8%,.,-96.6*,.,.
COc1ccc(C)cc1NC(=O)C1CCN(S(=O)(=O)c2ccc3[nH]c4c(c3c2)CCCCC4)CC1,-3.1%,12.1%[46.1 µM],?,.,.
CCCc1nc([N+](=O)[O-])c(S(=O)(=O)c2ccccc2)n1CC(C)C,?,?,-92.9*,11.6µM*,?
CCN(CC)S(=O)(=O)c1ccc(N2CCOCC2)c(NS(=O)(=O)c2cc(C(C)(C)C)ccc2C)c1,-8.4%,8.91µM*,-68.8*,?,?
CCN1CCN(C(c2cccnc2)c2c(NC(=O)c3ccco3)sc(C)c2C)CC1 (stereo not drawn),-5.9%,.,5.4,.,?
CC(C)(C)N1C(=O)[C@H]2[C@H]3[C@H](O)[C@H](O)C/C(=N\OCc4ccccc4)[C@H]3CC[C@H]2C1=O,.,.,.,-9.5%[14.2 µM],.
CC(=O)N1c2ccc(S(=O)(=O)N3CCC(C(=O)Nc4ccccn4)CC3)cc2CC1C (stereo not drawn),-28.1%,.,?,.,?
CC1(C(=O)Nc2ccc3ccccc3c2)CCc2nc3ccccc3n21 (stereo not drawn),.,.,22.0,.,.
Cc1nc2ccccc2c(=O)n1CCc1ccccc1,-7.9%,.,63.4,.,-0.2%
CCn1cc(CN(C)S(=O)(=O)c2cccc([N+](=O)[O-])c2)cn1,10.0%,0.9%[46.1 µM],8.8,-7.6%[46.1 µM],-9.3%
COc1ccccc1NC(=O)N1CCc2[nH]c3ccc(Cl)cc3c2C1,?,?,-17.8,-22.5%,11.2µM*
SMILES,FMDV inh,Lassa entry inh,HCMV antiviral,Marburg entry inh,HCV inhibitor
COC(=O)[C@H]1[C@H]2C[C@@H]3c4[nH]c5cc(OC)ccc5c4CCN3C[C@H]2C[C@@H](OC(=O)c2cc(OC)c(OC)c(OC)c2)[C@@H]1OC,-17.5%,7.3µM*,22.5,10.3µM*,?
CCOC(=O)c1ccc(NC(=O)CSc2nc3ccccc3c(=O)n2CCNC(C)=O)cc1,-9.0%,-8.6%[46.1 µM],3.7,.,.
CCc1ccc(N2C=C(C(=O)OC)C(c3ccc(OC)cc3)C(C#N)=C2N)cc1 (stereo not drawn),?,.,-76.6*,.,.
CC(C)[C@H](NC(=O)OC(C)(C)C)c1nnc(S(=O)(=O)Cc2c(F)cccc2Cl)o1,35.5µM*,-4.6%,-76.2*,-3.1%,?
Cc1ccsc1CN(C(=O)c1ccc(Br)cc1)C1CCS(=O)(=O)C1 (stereo not drawn),-12.4%,?,-7.1,19.2%[46.1 µM],.
Cc1ccccc1NS(=O)(=O)c1ccc(C(=O)NNC(=O)c2ccccc2O)cc1,5.7%,?,-34.4,?,?
Cc1cccc2c1c1ccc3c(c1n2C)C(=O)C=CC3=O,14.1µM*,.,3.3,.,-18.4%
O=C(Nc1ccc(NC(=O)c2ccco2)cc1)c1ccc2c(c1)OCCO2,30.3%,-25.6%,-72.5*,-10.4%[46.1 µM],?
CCCc1cc(=O)oc2c3c(c4c(c12)OC(C)(C)C=C4)OC(C)C(C)C3O (stereo not drawn),-0.9%,.,-76.9*,.,10µM*
COc1ccccc1N1CCN(C(=O)C2CCCN(S(=O)(=O)c3ccc(C)cc3)C2)CC1 (stereo not drawn),?,.,0.0,.,?
CCOC(=O)c1c(NC(=O)CSC2=NN3CCCC(=O)N=C3S2)sc2c1CCCCC2,-45.1%,19.0%,63.2,1.5%,8.91µM*
CCOC(=O)c1c(C)[nH]c(C)c1C(=O)COc1ccc(NC(=O)c2ccco2)cc1,-27.7%,-19.4%,-64.4*,-1.5%,-14.3%
Oc1ccc(Br)cc1-c1n[nH]c(=S)n1Cc1ccccc1,-10.1%,2.6%[46.1 µM],-15.1,7.4%[46.1 µM],17.1%
Cc1ccc2c(c1)N(C)/C(=C/c1cccc[n+]1C)S2,-22.2%,?,-97.9*,?,?
CC(=O)N1CCCc2cc(S(=O)(=O)N3CCCC(C(=O)N4CCN(c5ccccc5)CC4)C3)ccc21 (stereo not drawn),17.8µM*,-19.5%[46.1 µM],+!,.,11.2µM*
CC1C(=O)N(Cc2ccc([N+](=O)[O-])cc2)c2ccccc2N1C(=O)c1c(F)cccc1F (stereo not drawn),35.5µM*,?,?,?,?
O=S(=O)(c1ccc(F)c(F)c1F)N1CCN(c2ncnc3sccc23)CC1,?,?,-79.4*,?,?
CC(C)CCNC(=O)C1CCC(Cn2c(=O)c3sccc3n(CC(=O)NC(C)C)c2=O)CC1 (stereo not drawn),4.1%,17.9%[46.1 µM],-1.2,.,.
CCOc1cc(C(=S)N2CCOCC2)ccc1OC(=O)c1ccccc1,-13.9%,.,-0.1,.,11.8%
Nc1nc2ccccc2n1C(=O)c1ccccc1,-45.5%,.,-18.6,.,-10.7%
CCc1cc2c(=O)c(-c3ccc4c(c3)OCCO4)coc2cc1OC(=O)c1ccco1,18.8%,?,-33.5,?,10µM*!
COc1ccc(C(OCC(O)CNC(C)c2ccccc2)c2ccc(OC)cc2)cc1 (stereo not drawn),4.0%,?,-22.0,3.55µM*,-26.4%
O=C(O)CCNc1nc(C(F)(F)F)nc2ccccc12,-11.3%,4.0%,-25.5,-0.9%[46.1 µM],?
Cc1cc(C)cc(NC(=O)CN(c2cccc(C)c2C)S(=O)(=O)c2ccccc2)c1,-9.0%,-20.2%[46.1 µM],?,?,.
Cc1ccc(OCCCCN(C)Cc2ccccc2)c(Br)c1,?,?,44.0,?,?
